Laboratory results reported in PubChem BioAssay (NCI).
This is part of a sample that, as a whole, favours compounds with a hit. Of some 83,000 tested, about 20% had one in any assay.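 Treatment: one concentration, 48 hours, 96-well format. Scoring: percent growth, with anything below 10 considered active.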 Active and inactive are the calls of the source.

Columns and labels:
Experiment in all cases: NCI-60 one-dose screen, 48 h (100 = growth as untreated, 0 = no growth, -100 = all killed)
Conditions in all cases: 10 µM
[1] = tested on: NCI-H23 lung
[2] = tested on: NCI-H226 lung
[3] = tested on: NCI-H322M lung
[4] = tested on: HOP-62 NSCLC
[5] = tested on: NCI-H460 lung
[6] = tested on: NCI-H522 lung
[7] = tested on: A549/ATCC NSCLC
[8] = tested on: 786-0 renal
[9] = tested on: COLO 205 colon
[10] = tested on: DU-145 prostate
[11] = tested on: K-562 leukemia
[12] = tested on: MALME-3M melanoma
[13] = tested on: MDA-MB-231 breast
[14] = tested on: RXF 393 renal
[15] = tested on: SF-268 CNS
[16] = tested on: SF-295 CNS
[17] = tested on: SF-539 CNS
[18] = tested on: UACC-257 melanoma
[19] = tested on: M14 melanoma
[20] = tested on: HCT-15 colon

Measured: growth

O=[N+]([O-])c1ccc(Oc2cc(Cl)c(Cl)cc2Cl)c(C(F)(F)F)c1
inactive: [1] 111% | [2] 94.6% | [3] 98.1% | [4] 95.3% | [5] 97.7% | [6] 87.1% | [7] 91.1% | [8] 107% | [9] 122% | [10] 104% | [11] 93.8% | [12] 107% | [13] 96.4% | [14] 96.4% | [15] 101% | [16] 91.7% | [17] 95.3% | [18] 100% | [19] 101% | [20] 92.2%

COc1cc(Nc2ncnc(Nc3ccc4c(n3)NC(=O)C(C)(C)O4)n2)cc(OC)c1OC
active: [2] -27.7% | [3] 4.97% | [6] -11.6% | [7] -23.1% | [8] 8.87% | [9] -2.65% | [13] 3.82% | [14] -86.6% | [15] -21% | [17] -59.3%
inactive: [1] 25.5% | [4] 13.6% | [5] 12.1% | [10] 18.8% | [11] 34.6% | [12] 28.2% | [16] 19.6% | [18] 30.2% | [19] 40% | [20] 22.9%

O=C(c1ccc(Cl)cc1Cl)N1CCOCC1
inactive: [1] 97.3% | [2] 96.8% | [3] 101% | [4] 97% | [5] 104% | [6] 103% | [7] 98.4% | [8] 97.4% | [9] 111% | [10] 109% | [11] 89.1% | [12] 112% | [13] 98.5% | [14] 116% | [15] 98.1% | [16] 140% | [17] 96.9% | [18] 96.6% | [19] 103% | [20] 112%

N=C(N)c1ccc(-c2ccc(-c3cccs3)s2)s1
inactive: [1] 51.8% | [2] 74.2% | [17] 25.9%
active: [3] -29.8% | [4] -67.4% | [5] -82.2% | [6] -69.5% | [7] -63.2% | [8] -88.6% | [9] -93.8% | [10] -91.6% | [11] -68% | [12] -73.9% | [13] -74.3% | [14] -91.7% | [15] -29.3% | [16] -79.5% | [18] -68.5% | [19] -79.5% | [20] -68.4%

c1ccc([I+]c2ccccc2)cc1
inactive: [1] 55.6% | [2] 65.5% | [3] 72.8% | [4] 53.3% | [5] 86.5% | [6] 64.7% | [7] 48.7% | [8] 61% | [9] 55% | [10] 90% | [11] 42.2% | [12] 50.5% | [13] 87.6% | [14] 60.4% | [15] 55.7% | [16] 81% | [17] 68.9% | [18] 78.6% | [19] 72.5% | [20] 89.4%

C#Cc1ccc(-n2c(/C=C/c3ccc(C(F)(F)F)cc3)nc3ncccc3c2=O)cc1
active: [2] -42.7% | [6] 4.27% | [11] 4.03% | [14] -10.4%
inactive: [1] 78.4% | [3] 33.7% | [4] 37.6% | [5] 72.1% | [7] 23.6% | [8] 53% | [9] 18.6% | [10] 46.2% | [12] 39.1% | [13] 56.9% | [15] 31.4% | [16] 32.6% | [17] 45.2% | [18] 29% | [19] 10.7% | [20] 22.3%

Nc1ccccc1NC(=O)CCCCC(=O)Nc1ccc2c(c1)/C(=C/c1ccc[nH]1)C(=O)N2
inactive: [1] 89.6% | [2] 52.2% | [3] 63.3% | [4] 83% | [5] 73.9% | [6] 37.5% | [7] 92.9% | [8] 90.2% | [9] 87.4% | [10] 70.7% | [11] 99.6% | [12] 32.9% | [13] 93% | [14] 62.9% | [15] 71.9% | [16] 98.4% | [17] 53.1% | [18] 97.9% | [19] 69.9% | [20] 92.2%

COc1ccc(-c2cc(/C=C/C(=O)c3cc(OC)c(OC)c(OC)c3)[nH]n2)cc1OC
inactive: [1] 47.2% | [2] 63% | [7] 20.8% | [16] 29.1% | [18] 69.6% | [19] 53.2%
active: [3] 1.57% | [4] -27% | [5] -45.7% | [6] -69.8% | [8] -57.9% | [9] -42.5% | [10] 0.588% | [11] 5.1% | [12] -17.5% | [13] -25.3% | [14] -16.9% | [15] -45.7% | [17] -51.4% | [20] -15.5%

C=C1c2c(C)nn(-c3ccc(OC)cc3)c2N(C)C23C[C@@H]1C1(C)c4c(C)nn(-c5ccc(OC)cc5)c4N(C)C(C)(C[C@H]12)C3 (stereo not given in full)
inactive: [1] 33.7% | [2] 48.7% | [3] 62.4% | [4] 59.9% | [6] 47.4% | [7] 15.4% | [8] 54.3% | [9] 23.6% | [10] 56.2% | [11] 15.5% | [12] 53.9% | [13] 39.7% | [14] 67.9% | [15] 36.8% | [16] 101% | [17] 62.5% | [18] 26.8% | [19] 40% | [20] 26.3%
active: [5] 6.82%

CC(C)(C)c1ccc(N2CSC(=S)N(c3ccc(C(C)(C)C)cc3)C2)cc1
active: [6] -14.2% | [18] -6.73%
inactive: [1] 86.5% | [2] 93.2% | [3] 86.7% | [4] 88.2% | [5] 91.7% | [7] 38% | [8] 103% | [9] 92.5% | [10] 123% | [11] 90.1% | [12] 85.8% | [13] 97.4% | [14] 144% | [15] 109% | [16] 99.9% | [17] 97.9% | [19] 95.9% | [20] 94.7%

CC(=O)CSC(C)=O
inactive: [1] 108% | [2] 99% | [3] 104% | [4] 101% | [5] 103% | [6] 105% | [7] 99.6% | [8] 102% | [9] 119% | [10] 117% | [11] 106% | [12] 89.6% | [13] 99.7% | [14] 109% | [15] 105% | [16] 91.8% | [17] 95.2% | [18] 100% | [19] 103% | [20] 103%

O=c1oc2cc(OS(=O)(=O)c3ccccc3)ccc2c2c1CCCCC2
inactive: [1] 68.4% | [2] 59.6% | [3] 82.6% | [4] 78.2% | [5] 28.4% | [6] 66.4% | [7] 34.7% | [8] 68.8% | [9] 31.1% | [10] 84.8% | [11] 37.4% | [12] 66.7% | [13] 68.4% | [14] 64% | [15] 76.8% | [16] 59.8% | [17] 48.3% | [18] 50.8% | [19] 70.2% | [20] 42.2%

COc1ccc(-c2nn(-c3cccc(NC(=O)Nc4ccccc4)c3)cc2-c2ccncc2)cc1Cl
active: [5] 4.93% | [6] 5.77% | [7] -4.41% | [9] -50.6% | [13] -9.47% | [14] -59.3% | [16] -7.17% | [17] -59.1% | [18] -32.9% | [19] 9.94%
inactive: [1] 42.6% | [2] 70.6% | [3] 39.5% | [4] 46% | [8] 42.2% | [10] 50.1% | [11] 10.4% | [12] 17.9% | [15] 27.9% | [20] 16.6%

CC/C(=C(/c1ccc(OCCN(C)C)cc1)c1ccc(OC(=O)CCC(=O)c2c(C)[nH]c(/C=C3\N=C(c4ccc[nH]4)C=C3OC)c2C)cc1)c1ccccc1
inactive: [1] 52.3% | [2] 23.4% | [3] 75.3% | [4] 28% | [5] 51% | [7] 11% | [8] 21.4% | [9] 28.3% | [10] 21.4% | [14] 15.2% | [15] 31.2% | [16] 33.5% | [17] 49.7% | [18] 45.5%
active: [6] -0.572% | [11] 0.3% | [12] -9.96% | [13] -30% | [19] -66.6% | [20] 3.7%

CS(=O)(=O)Nc1ccc(Nc2c3ccccc3nc3cc([N+](=O)[O-])ccc23)cc1
inactive: [3] 62.6% | [4] 19.2% | [7] 16.5% | [9] 17.1% | [12] 22.6% | [13] 50.9% | [14] 34.5% | [15] 11.6% | [17] 24.4% | [18] 44.6%
active: [1] 1.7% | [2] 0.761% | [5] 0.406% | [6] -51.5% | [8] 6.96% | [10] 8.04% | [11] 7.9% | [16] 4.34% | [19] 4.52% | [20] 6.81%
